HIF act = HIF pathway transcriptional activators, primary screen, cell-based, U2OS HRE-luciferase, luminescence; activation, % at 7.5 µM (by protocol); U2OS HRE-luciferase reporter; normalized: DMSO 0%, desferrioxamine 100%; 300,000 compounds, 0.32% hits;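 active = mean activation of at least 10% of the iron chelator positive control signal, with at least half of replicates also reaching 10%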
KLK7 zymogen act = proKLK7 zymogen activators, primary screen, biochemical, fluorescence intensity; Kallikrein-7 (Homo sapiens), P49862; purified proKLK7, EDANS-DABCYL substrate fluorescence; 100% is mature enzyme control, 0% vehicle; activation, % at 7 µM; 370,000 compounds, 0.9% hits;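 active = activation above the mean of all tested compounds plus 3 SD, computed per campaign excluding outliers beyond control limits, cut at about 13% in these data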
Target sequence (P49862 whole entry, looked up): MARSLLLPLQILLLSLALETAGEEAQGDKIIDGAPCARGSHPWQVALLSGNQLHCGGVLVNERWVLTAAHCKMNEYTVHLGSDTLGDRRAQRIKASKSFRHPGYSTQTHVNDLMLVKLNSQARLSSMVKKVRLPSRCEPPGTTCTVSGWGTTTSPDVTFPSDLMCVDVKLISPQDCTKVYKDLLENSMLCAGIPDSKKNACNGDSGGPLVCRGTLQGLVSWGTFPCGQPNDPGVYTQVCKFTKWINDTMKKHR
NPR2 activator = human GC-B receptor activators, primary screen, HEK293 GC-B cells, cGMP TR-FRET, EC30 CNP; Atrial natriuretic peptide receptor 2 (Homo sapiens), P20594; 0% at EC30 CNP, 100% saturating CNP; activation, % at 10 µM; 370,000 compounds, 0.11% hits; AID 1920062, 2024;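 active = activation at 10 µM reaching about 35% in either raw or pattern-adjusted values, limit read from the data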
NPR1 activator = GC-A stimulated cGMP production enhancers – HEK293 GC-A cells, cGMP TR-FRET, EC30 ANP, primary screen; 0% at EC30 ANP, 100% saturating ANP; activation, % at 10 µM; 370,000 compounds, 0.14% hits; AID 1671463, 2021; in the data active = activation above about 40%
A number is an active result. Only some compounds are listed: those with a hit (about 1.3% of all), similar ones and a draw of the others.

Results for Cc1[nH]cnc1/C=N\NC(=O)c1cccc(S(=O)(=O)N(C)C)c1 ?
KLK7 zymogen act: inactive; NPR2 activator: inactive; NPR1 activator: inactive

Results for Nc1[nH]c(C(=O)c2ccccc2)c(-c2ccc(Cl)cc2Cl)c1C(=O)c1cccs1 ?
NPR2 activator: inactive; NPR1 activator: inactive

How did COc1cc(NC(=O)C2CCCN(S(=O)(=O)c3ccc(C)cc3)C2)cc(OC)c1 (stereo not given) do in these assays?
KLK7 zymogen act: inactive; NPR2 activator: inactive; NPR1 activator: inactive

What do the screens show for `CC(=O)N(c1ccccc1)c1nc(/C=C/C(=O)Nc2c(C)cc(C)cc2C)cs1`?
HIF act: inactive; KLK7 zymogen act: inactive; NPR2 activator: 43.2; NPR1 activator: 40.4

Results for O=C(NCCc1ccccc1)c1cc(-c2ccco2)on1 ?
HIF act: 23; KLK7 zymogen act: inactive; NPR2 activator: inactive; NPR1 activator: inactive

Results for CCc1nc(N2CCN(C(=O)c3ccccc3)CC2)c2c3c(sc2n1)CCCC3 ?
HIF act: inactive; KLK7 zymogen act: inactive; NPR2 activator: inactive; NPR1 activator: inactive

Results for COc1ccccc1C(=O)c1cc2ccc(O)cc2oc1=O ?
HIF act: inactive; KLK7 zymogen act: inactive; NPR2 activator: inactive; NPR1 activator: inactive

How did NC(=O)c1nsc(C(=O)N(c2ccc(F)cc2)C(C(=O)NC2CCCC2)c2ccncc2)c1N (stereo not given) do in these assays?
HIF act: inactive; KLK7 zymogen act: inactive; NPR2 activator: inactive; NPR1 activator: inactive

Results for Fc1ccccc1CNc1nc(-c2cccnc2)nc2ccccc12 ?
HIF act: inactive; KLK7 zymogen act: inactive; NPR2 activator: 36; NPR1 activator: inactive

Results for CCOc1ccc(S(=O)(=O)NC(C)(C)C)cc1-c1nc2c(C(C)(C)C)nn(C)c2c(=O)[nH]1 ?
KLK7 zymogen act: inactive; NPR2 activator: 60; NPR1 activator: 57

What do the screens show for `COc1ccc(CCNC(=O)c2cc(-c3ccco3)on2)cc1OC`?
HIF act: 17; KLK7 zymogen act: inactive; NPR2 activator: inactive; NPR1 activator: inactive

Results for O=C(CSC1=NNC(c2ccccn2)S1)Nc1ccc(C(F)(F)F)cc1 (stereo not given) ?
HIF act: 25; KLK7 zymogen act: inactive; NPR2 activator: inactive; NPR1 activator: inactive

How did COC(=O)c1nn(-c2ccccc2)c(Sc2ccc(C)cc2)c1/C=N/O do in these assays?
KLK7 zymogen act: inactive; NPR2 activator: inactive; NPR1 activator: 56

Results for CCc1ccc(NC(=S)/N=C(\N)Nc2nc(C)c3cc(CC)ccc3n2)cc1 ?
HIF act: inactive; KLK7 zymogen act: inactive; NPR2 activator: inactive; NPR1 activator: inactive

How did Cc1cnc(NC(=O)CSc2nnc(COc3c(C)cccc3C)o2)s1 do in these assays?
HIF act: inactive; KLK7 zymogen act: inactive; NPR2 activator: 96.8; NPR1 activator: inactive

How did COc1cnc(-c2ccccn2)nc1N(C)c1ccccc1 do in these assays?
HIF act: 114; KLK7 zymogen act: inactive; NPR2 activator: inactive; NPR1 activator: inactive

Results for N#Cc1ccccc1OCCCN1CCC(Cc2ccccc2)CC1 ?
HIF act: 45.2; KLK7 zymogen act: inactive; NPR2 activator: inactive; NPR1 activator: inactive

Results for CCCC(=O)NC(c1ccc(OC)c(OC)c1)c1cc(Cl)c2cccnc2c1O (stereo not given) ?
HIF act: inactive; KLK7 zymogen act: inactive; NPR2 activator: inactive; NPR1 activator: inactive

Results for COc1ccc(OC)c(-n2c(SCC(=O)Nc3cccc(S(N)(=O)=O)c3)nc3ccccc3c2=O)c1 ?
HIF act: inactive; KLK7 zymogen act: inactive; NPR2 activator: 37; NPR1 activator: inactive

Results for C/C(=N\O)C(=O)Nc1ccccc1 ?
HIF act: 231.3; KLK7 zymogen act: inactive; NPR2 activator: inactive; NPR1 activator: inactive

Results for O=C(Nc1cccc(Br)c1)OC1CC2CC1[C@H]1CCCCN1C2 (stereo not given in full) ?
KLK7 zymogen act: inactive; NPR2 activator: inactive; NPR1 activator: inactive

How did CCOC(=O)N1CCN(C(=O)c2ccc3c(c2)N(CC)CCS3)CC1 do in these assays?
HIF act: inactive; KLK7 zymogen act: 14; NPR2 activator: inactive; NPR1 activator: inactive

Screening data (PubChem BioAssay)
